Laboratory results reported in the supplement of paper PMC4840960.
Structures can show the parent of a compound that is named as a salt. ± gives the standard deviation of the averaged measurements.

Legend:
[1] = system: E18 rat cortical neuron-glia co-culture; experiment: fiber score / MBP score (myelination specific beyond OL differentiation) (ratio); higher = more myelination-specific MBP alignment; conditions: treatment time: 8 days (DIV5-DIV13)
Outline: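 Papain-dissociated primary E18 rat cortical co-cultures, plated at 20,000 cells/well on poly-d-lysine/laminin 96-well plates, were exposed to library compounds at 1 or 5 µM in myelination medium between DIV5 and DIV13. Following fixation in 4 % paraformaldehyde, cultures were stained for MBP, Olig2 and DAPI, and four 10X fields per well were analysed in duplicate wells. Values are the ratio of fiber score (continuous MBP fiber length per Olig2+ nucleus) to MBP score (thresholded MBP area × intensity per Olig2+ nucleus).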

[2] = system: E18 rat cortical neuron-glia co-culture; experiment: myelination (MBP fiber length per Olig2+ nucleus), % of 1 µM DAPT response (DMSO = 0) (% of DAPT); higher = more myelination, active = 50 or more; conditions: treatment time: 8 days (DIV5-DIV13)
Outline: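 Myelination, expressed as continuous straight MBP fiber length per Olig2+ nucleus, was normalised to 0.1 % DMSO as 0 and a 1 µM positive control as 100. The cultures were primary E18 rat cortical co-cultures dissociated with papain and plated at 20,000 cells/well on poly-d-lysine/laminin-coated 96-well plates. They received library compounds at 1 or 5 µM in myelination medium between DIV5 and DIV13. Analysis covered four 10X fields per well in duplicate wells after 4 % paraformaldehyde fixation and immunostaining for MBP and Olig2 with DAPI.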

SMILES	fiber score / MBP score ([1]; 1 µM)	fiber score / MBP score ([1]; 5 µM)	myelination ([2]; 1 µM)	myelination ([2]; 5 µM)
O=C1CN2Cc3c(ccc(Cl)c3Cl)N=C2N1 [Anagrelide hydrochloride]	0.9	0.706	-1.07 (inactive)	-10 (inactive)
CN[C@H]1CC[C@@H](c2ccc(Cl)c(Cl)c2)c2ccccc21 [Sertraline]	0.689 ± 0.18	3.18	-5.38 (inactive)	-24.9 (inactive)
CCCCC1=NC2(CCCC2)C(=O)N1Cc1ccc(-c2ccccc2-c2nnn[nH]2)cc1 [Irbesartan]	0.679	0.752	-12.8 (inactive)	-10.8 (inactive)
NCc1ccc(S(N)(=O)=O)cc1 [Mafenide]	1.07	0.912	6.37 (inactive)	3.49 (inactive)
C#C[C@]1(O)CC[C@H]2[C@@H]3CCC4=CC(=O)CC[C@@H]4[C@H]3CC[C@@]21CC [Levonorgestrel]	0.998	1.12	-13.4 (inactive)	0.485 (inactive)
CC1=C(/C=C/C(C)=C/C=C/C(C)=C/C(=O)O)C(C)(C)CCC1 [Retinoic Acid]	0.93	0.533	-3.28 (inactive)	-10.5 (inactive)
C[C@H]1[C@H](OC(=O)CCC(=O)O)O[C@@H]2O[C@@]3(C)CC[C@H]4[C@H](C)CC[C@@H]1[C@@]24OO3 [Artesunate]	0.652	1.2	-34.4 (inactive)	189
CCCCC[C@H](O)/C=C/[C@H]1[C@H](O)CC(=O)[C@@H]1CCCCCCC(=O)O [Alprostadil]	1.12	0.695	-1.94 (inactive)	-7.47 (inactive)
N[C@@H](C(=O)N[C@@H]1C(=O)N2C(C(=O)O)=C(CSc3c[nH]nn3)CS[C@H]12)c1ccc(O)cc1 [Cefatrizine]	0.846	0.832	-4.14 (inactive)	-4.37 (inactive)
